# LMNA splice mod: changes lamin A minigene splicing in HeLa cells | HeLa LMNA splicing GFP/RFP minigene ratio, 48 h | Potency, µM (series often up to 46.1 µM), for inactives: at the top dose ratio change, negative = inhibition, actives largely listed as inhibitors | 0.01% of 200,000 active | AID 1487; active = well fitted inhibition curve with a large enough effect in the signal ratio, with a control signal flat, not every such curve was filed as active; inconclusive = small, poorly fitted or top-dose-only effect, or effect the other way, or a change in a side signal; the % refers to the signal ratio; also: potency is read from the fitted curve at half-maximal effect
#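 Read-out is the ratio of GFP to DsRed2 object intensity, acquired by 488 nm laser-scanning cytometry on HeLa lamin A-EGFP minigene reporter cells. Compound incubation 48 hrs at 37 °C in Opti-MEM with 2% FBS; DMSO 0.5% final.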
# ALDH1A1 inh: blocks purified human ALDH1A1 activity | Purified ALDH1A1, NADH fluorescence, propionaldehyde substrate | Potency, µM (highest dose often 75.3 µM), inactives show at the top dose activity, negative = inhibition, hits mostly inhibitors | 7.3% of 220,000 active;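 also: potency is read from the fitted curve at half-maximal effect; plate controls were no enzyme wells and a reference inhibitor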
# Target sequence (P00352 whole entry, looked up): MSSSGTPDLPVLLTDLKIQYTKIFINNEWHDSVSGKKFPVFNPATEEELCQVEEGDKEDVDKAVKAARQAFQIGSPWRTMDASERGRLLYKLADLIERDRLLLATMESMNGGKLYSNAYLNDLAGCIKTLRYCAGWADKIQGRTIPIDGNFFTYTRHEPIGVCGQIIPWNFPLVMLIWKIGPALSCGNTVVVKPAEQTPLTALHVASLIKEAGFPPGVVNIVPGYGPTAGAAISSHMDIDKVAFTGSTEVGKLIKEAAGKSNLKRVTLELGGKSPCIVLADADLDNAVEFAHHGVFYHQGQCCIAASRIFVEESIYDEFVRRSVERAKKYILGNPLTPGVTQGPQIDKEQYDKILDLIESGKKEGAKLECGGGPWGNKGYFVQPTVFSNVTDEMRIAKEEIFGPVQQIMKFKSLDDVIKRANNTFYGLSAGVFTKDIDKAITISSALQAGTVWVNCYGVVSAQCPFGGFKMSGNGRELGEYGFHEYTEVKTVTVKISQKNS
# PNC assembly inh: blocks assembly of the perinucleolar compartment; PC3M PTB-GFP, PNC prevalence imaging, 16 h; active compounds read low; activity change (PNC), negative = inhibition, % at 10 µM; 3.1% of 140,000 active;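 active = readout at or below -70, meaning at least 70% loss of cells showing the perinucleolar compartment, a nuclear body marking cancer cells; inconclusive = readout between -30 and a set limit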;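 also: plate controls were DMSO wells for no effect and camptothecin positive control wells for full effect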
#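 Compounds are pinned in duplicate onto adhered PC3M cells stably expressing GFP-tagged PTB and incubated 16 h at 37 C. Cells are then fixed, nuclei stained with Hoechst, and PNC-positive cells counted.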
# KinaseGlo FLuc: counter-screen: inhibitors of Kinase-Glo firefly luciferase; Potency, µM (highest dose often 38.3 µM), inactives show at the highest dose activity change, negative = inhibition, actives largely listed as inhibitors; Q27757; Kinase-Glo luciferase, ATP luminescence, 8 min; 0.28% of 200,000 active; active = well fitted inhibition curve with a large enough effect; inconclusive = small, poorly fitted or top-dose-only effect; also: potency is read from the fitted curve at half-maximal effect; nearly all actives have a fitted effect of over 60% in size
#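 Substrate mix (final 50 mM imidazole pH 7.2, 50 mM KCl, 7 mM MgCl2, 10 uM ATP, 0.01% Tween 20, 0.05% BSA) plus pin-tool compound, then Kinase-Glo detection mix; 8 min ambient, luminescence read.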
# HPGD block: blocks human HPGD enzyme activity. 4.3% of 150,000 active. AID 894. purified HPGD, NADH fluorescence kinetic, PGE2 substrate. Potency, µM, inactives show top-dose activity change, negative = inhibition, hits mostly inhibitors. P15428; also: potency is read from the fitted curve at half-maximal effect
#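 20 nM HPGD preincubated 15 min at room temperature with compound in 50 mM Tris-HCl pH 8, 0.01% Tween 20. Started with 1 mM NAD+ and 30 uM prostaglandin E2; NADH fluorescence (360/450 nm) read 5 times over 30-s intervals, last minus first.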
# An asterisk follows results filed as active; ? = inconclusive; . = not tested or not shown; [ ] = remark or other dose. Shown are actives, neighbours in structure and some others; about 10% of the full set was active somewhere. Unless noted, calls follow the shape of the dose curve; as a rule, active = well fitted inhibition curve with a large enough effect (not every such curve was filed as active); inconclusive = small, poorly fitted or top-dose-only effect, or another doubt; inactive = no such curve, though single readings can be large or run the other way. Unless noted, % is scaled to controls: 0 for no effect and ±100 for the full control effect.
SMILES,LMNA splice mod,ALDH1A1 inh,PNC assembly inh,KinaseGlo FLuc,HPGD block
CC(Cl)C(=O)c1ccc2c(c1)CCN2C(=O)C1CC1 (stereo not drawn),.,1.4µM*,.,10%,.
COc1ccc(NC(=O)CN2CCCCC2)c([N+](=O)[O-])c1,-4%,7%,-90*,3%,-12%
N#Cc1cc2c(nc1SC1CC(=O)N(c3ccccc3)C1=O)CCC2 (stereo not drawn),7%,-14%,?,-5%,0%
CCOC(=O)C1CCCN(S(=O)(=O)c2ccc(N3CCCCS3(=O)=O)cc2)C1 (stereo not drawn),1%[46 µM],.,.,.,.
COC(=O)CC1=COC2OCC3=CC[C@@H]1C32 (stereo partly drawn),.,9%[13.5 µM],.,.,.
Cc1c(N=Cc2nc3ccccc3n2C)c(=O)n(-c2ccccc2)n1C,7%,7%,21,11µM*,-6%
O=C(Nc1cccnc1)c1c(F)c(F)c(F)c(F)c1F,4%,3%,-107*,1%,-6%
O=C(C[n+]1ccn(CCCNP2(=O)C=C(c3ccccc3)OC(c3ccccc3)=C2)c1)c1cccs1,-1%[46 µM],14µM*,.,1%,.
S=c1[nH]nc(-c2cccnc2)n1/N=C/c1ccc(Br)s1,3%,?,-9,0%,16µM*
COc1ccc(CNC(=O)c2ccc3nc(C(C)C)oc3c2)cc1OC,0%[46 µM],.,.,.,.
O=C(NCc1ccc2c(c1)CCN2C(=O)c1ccc(F)cc1)c1ccco1,-4%[46 µM],.,.,.,.
CCN(CC)c1ccc(NC(=O)COc2ccccc2C#N)cc1S(=O)(=O)Nc1ccc(OC)cc1,-8%,22µM*,22,0%,-21%
O=C(c1cccs1)N1N=C(c2ccccc2)CC1c1ccccc1 (stereo not drawn),?,-15%,-105*,2%,?
COC(=O)C1=C(C)C(c2ccc(OC)cc2)NC(=S)N1 (stereo not drawn),6%,8.9µM*,0,-3%,-12%
COc1cc(-c2cc(OC)c3c(C)oc(C)c3c(=O)c2)ccc1O,?,-10%,?,0%,?
CSc1nc(N)c2ncn([C@H]3O[C@H](COP(=O)(O)OP(=O)(O)O)[C@@H](O)[C@@H]3O)c2n1,.,7%,.,-19%,-5%
CCOC(=O)CSc1nnc(SCCN2C(=O)c3ccccc3C2=O)s1,10%,28µM*,7,3%,-9%
Cc1c(C(=O)N2CCN(S(C)(=O)=O)CC2)oc2ccccc12,5%,?,-19,-3%,-1%
O=C(CCc1nc(-c2ccccc2)no1)NCc1cccnc1,-7%,1%,-17,-1%,-7%
COc1ccccc1N1CCN(C(=O)CCCn2c(=O)[nH]c3ccsc3c2=O)CC1,-4%,-3%,34,-1%,-4%
O=C(NCc1ccccn1)C1C2C=CC(C2)C1C(=O)Nc1ccc(F)cc1 (stereo not drawn),-4%,10%,14,1%,16µM*
CCc1nn2c(=O)cc(COC(=O)c3ccc(NC(=O)CCc4ccccc4)cc3)nc2s1,7%[46 µM],.,.,.,.
Cc1ccc(/C=c2\sc3n(c2=O)CN(c2cccc(Br)c2)CN=3)o1,0%,20µM*,-18,-3%,-12%
O=C(N/N=C/c1ccc2c(c1)OCO2)c1ccc2c(c1)OCCO2,?,-12%,-8,-15%,-21%
Cc1ccc(C)c(Cn2c(O)c(N=NC(=S)Nc3ccccc3F)c3ccccc32)c1,.,13µM*,.,0%,.
SMILES,LMNA splice mod,ALDH1A1 inh,PNC assembly inh,KinaseGlo FLuc,HPGD block
COc1ccc(C2C(C(=O)N3CCN(C)CC3)c3ccccc3C(=O)N2C2CCCCC2)cc1 (stereo not drawn),1%,-1%,?,-1%,-3%
CCC(C)NC(=O)C1c2cc(OC)c(OC)cc2C(=O)N(C)C1c1ccc(OC)cc1 (stereo not drawn),3%,2%,-100*,1%,-11%
O=C(CN1C(=O)S/C(=C/c2ccncc2)C1=O)N1CCOCC1,-1%,25µM*,?,3%,1%
COc1cccc(CNC(=O)CN2C(=O)CC(c3ccccc3)=Nc3ccccc32)c1,.,35µM*,.,-3%,.
Cc1cccc(-c2ccc(C=Nc3c(C)n(C)n(-c4ccccc4)c3=O)o2)c1,6%,11µM*,7,-2%,-27%
COc1cc(NC(=S)NCc2cccnc2)cc(OC)c1OC,.,?,.,8%,.
CC1CC(C)CN(C(=O)c2ccc(C#N)cc2)C1 (stereo not drawn),-5%[46 µM],?,.,7%,.
COCCn1c(=O)c(-c2ccc(F)cc2)nc2cnc(N3CCOCC3)nc21,-6%,?,.,.,.
S=C(c1ccc2c(c1)OCO2)N1CCCCC1,-1%,-6%,-12,0%,-26%
CCNc1ccc(S(=O)(=O)N(C)C)cc1NCC(=O)Nc1ccc(Br)cc1F,?,-1%,?,-3%,-22%
CN(C)S(=O)(=O)c1ccc(Cl)c(NC(=O)COC(=O)CCSc2ccccc2)c1,-14%,25µM*,-24,-1%,-1%

# Source: PubChem BioAssay (National Center for Advancing Translational Sciences (NCATS))
